The values below come from PubChem BioAssay.

A short description of assay [1]: small molecules captured by biotinylated probe aFSTL3 – biochemical, small-molecule microarray, fluorescence 635/667, stem cell growth factor project, primary screen (AID 1064).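 Note: measures binding of the biotinylated anti-FSTL3 antibody to printed compounds.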 The following applies: higher = more signal.
A short description of assay [2]: binders from COS7 lysate, DM2A8 probe, primary screen, torsin A project, cell lysate, small-molecule microarray, fluorescence 635/667 (AID 1065). The following applies: higher = more signal, COS7 lysate expressing mutant human TOR1A.
Assay [3] can be described thus: small molecules captured by biotinylated probe aFGF2 – biochemical, small-molecule microarray, fluorescence 635/667, stem cell growth factor project, primary screen (AID 1067).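 Note: measures binding of biotinylated aFGF2 protein to printed compounds on slides; z-score merges feature fluorescence and signal-to-noise across triplicate slides.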 The conditions noted are these: higher = more signal.
Assay [4] can be described thus: small molecules captured by biotinylated probe aFGF10 – biochemical, small-molecule microarray, fluorescence 635/667, stem cell growth factor project, primary screen (AID 1071).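 Note: score merges 667 nm spot intensity and signal to noise from triplicate slides.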 The conditions noted are these: higher = more signal.
Assay [5] concerns the target Neurogenic locus notch homolog protein 2 (Homo sapiens) (UniProt Q04721). As to the kind of experiment: small molecules binding Notch2 protein – biochemical, small-molecule microarray, 635 nm fluorescence, stem cell growth factors, primary screen (AID 1073). The following applies: higher = more signal.
Assay [6] deals with Pro-neuregulin-1, membrane-bound isoform (Homo sapiens) (UniProt Q02297). The assay can be described thus: small molecules binding neuregulin-1 protein – biochemical, small-molecule microarray, fluorescence 635/667, psychiatric disease protein project, primary screen (AID 1075).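 Note: score combines 667 nm spot fluorescence with signal to noise.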 The conditions noted are these: NRG1 binding, 635 nm fluorescence, higher = more signal.
In assay [7] the test system is Neuregulin-1 EGF-like domain. As to the kind of experiment: small molecules binding NRG1 EGF domain – biochemical, small-molecule microarray, 635 nm fluorescence, primary screen (AID 1081).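 Note: binding of the protein to compounds printed on small-molecule microarray slides.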 The conditions noted are these: higher = more signal.
A short description of assay [8]: FRG1 expression reporter modulators in myotubes – cell-based, C2C12 myotubes, firefly/Renilla luciferase, luminescence, FRG1 inhibition for FSHD, primary screen (AID 1084). The following applies: FRG1 promoter luciferase, higher = more signal, called active from +8 up or from −8 down.
The nature of assay [9]: small molecules captured by biotinylated probe aFST – biochemical, small-molecule microarray, fluorescence 635/667, stem cell growth factor project, primary screen (AID 1086).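 Note: score merges 667 nm fluorescence with signal-to-noise of each printed compound spot.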 The conditions noted are these: higher = more signal.
Assay [10] is described as follows: binders of probe aHhip on microarray, primary screen, stem cell growth factor project, biochemical, small-molecule microarray, fluorescence 635/667 (AID 1087).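 Note: score merges spot fluorescence at 667nm with spot signal to noise ratio.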 The conditions noted are these: higher = more signal.
Assay [11] deals with PRMT1 (protein arginine N-methyltransferase 1). As to the kind of experiment: small molecules binding arginine methyltransferase PRMT1 – biochemical, small-molecule microarray, 635 nm fluorescence, primary screen (AID 1088).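 Note: binding of Prmt1 protein to compounds spotted on small-molecule microarray slides.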 The conditions noted are these: higher = more signal.
Assay [12] can be described thus: growth effects on S. cerevisiae YJM789 – YJM789 clinical isolate, OD600, 24 h, basal, primary screen (AID 1089).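 Note: growth of clinical yeast isolate S. cerevisiae YJM 789 seeded 1000 cells per well; test concentration not given here.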 The conditions noted are these: higher = more signal, called active from +8 up or from −8 down.
The nature of assay [13]: S. pombe growth modifiers, basal conditions – strain 972, OD600, 24 h, no modulator, primary screen (AID 1090).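 Note: basal condition with compound alone and no growth modifier present; test concentration not given here.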 The conditions noted are these: S. pombe 972 growth, higher = more signal, called active from +8 up or from −8 down.
A short description of assay [14]: budding yeast growth modifiers under rapamycin – strain BY4716, OD600, 96 h, primary screen (AID 1091). Note: test concentration not given here. The following applies: S. cerevisiae BY4716 + rapamycin, higher = more signal, called active from +8 up or from −8 down.
Assay [15] deals with Torsin-1A-interacting protein 2 (Homo sapiens) (UniProt Q8NFQ8). As to the kind of experiment: small molecules binding lysate-expressed LULL1 – cell lysate, human LULL1 lysate, 635/667 nm fluorescence, primary screen (AID 1092).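 Note: probe is lysate of COS7 cells overexpressing human LULL1; score merges per-feature 667 nm fluorescence with signal-to-noise.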 The conditions noted are these: small-molecule microarray, hLULL1 lysate binding, 635 nm fluorescence; higher = more signal.
Assay [16] in a line: optical density change of DRC41 E. coli – strain DRC41, OD650, 24 h, E. coli filamentation project, primary screen (AID 1093).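 Note: MC1000 strain lacking acrAB efflux and sulA so SOS filamentation is blocked; test concentration not given here.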 The conditions noted are these: E. coli DRC41 growth, higher = more signal, called active from +8 up or from −8 down.
Assay [17] can be described thus: probe aLefty2 binding to arrayed compounds – biochemical, biotinylated probe, 635/667 nm fluorescence, primary screen (AID 1094).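 Note: score merges spot fluorescence near 667 nm with spot signal-to-noise ratio.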 The conditions noted are these: small-molecule microarray, higher = more signal.
Assay [18] concerns Noggin (protein binding on small-molecule microarray). The assay can be described thus: small molecules binding Noggin protein – biochemical, 635/667 nm fluorescence, primary screen (AID 1095).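 Note: score merges 667 nm feature fluorescence with signal to noise over triplicate slides.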 The following applies: 635 nm fluorescence, higher = more signal.
For assay [19], the target named is Neurogenic locus notch homolog protein 3 (Homo sapiens) (UniProt Q9UM47). As to the kind of experiment: small molecules binding NOTCH3 protein – biochemical, 635/667 nm fluorescence, primary screen (AID 1096). The conditions noted are these: small-molecule microarray, 635 nm fluorescence, higher = more signal.
Assay [20] is described as follows: probe aEGFR binding to arrayed compounds – biochemical, biotinylated probe, 635/667 nm fluorescence, primary screen (AID 1097).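 Note: probe is a biotinylated anti-EGFR antibody binding compounds printed on slides; score combines fluorescence near 667 nm and signal to noise of each spot.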 The following applies: small-molecule microarray, higher = more signal.

The source made the active and inactive calls.

Neurogenic locus notch homolog protein 2 (Homo sapiens), sequence (Q04721 whole entry, looked up, canonical isoform): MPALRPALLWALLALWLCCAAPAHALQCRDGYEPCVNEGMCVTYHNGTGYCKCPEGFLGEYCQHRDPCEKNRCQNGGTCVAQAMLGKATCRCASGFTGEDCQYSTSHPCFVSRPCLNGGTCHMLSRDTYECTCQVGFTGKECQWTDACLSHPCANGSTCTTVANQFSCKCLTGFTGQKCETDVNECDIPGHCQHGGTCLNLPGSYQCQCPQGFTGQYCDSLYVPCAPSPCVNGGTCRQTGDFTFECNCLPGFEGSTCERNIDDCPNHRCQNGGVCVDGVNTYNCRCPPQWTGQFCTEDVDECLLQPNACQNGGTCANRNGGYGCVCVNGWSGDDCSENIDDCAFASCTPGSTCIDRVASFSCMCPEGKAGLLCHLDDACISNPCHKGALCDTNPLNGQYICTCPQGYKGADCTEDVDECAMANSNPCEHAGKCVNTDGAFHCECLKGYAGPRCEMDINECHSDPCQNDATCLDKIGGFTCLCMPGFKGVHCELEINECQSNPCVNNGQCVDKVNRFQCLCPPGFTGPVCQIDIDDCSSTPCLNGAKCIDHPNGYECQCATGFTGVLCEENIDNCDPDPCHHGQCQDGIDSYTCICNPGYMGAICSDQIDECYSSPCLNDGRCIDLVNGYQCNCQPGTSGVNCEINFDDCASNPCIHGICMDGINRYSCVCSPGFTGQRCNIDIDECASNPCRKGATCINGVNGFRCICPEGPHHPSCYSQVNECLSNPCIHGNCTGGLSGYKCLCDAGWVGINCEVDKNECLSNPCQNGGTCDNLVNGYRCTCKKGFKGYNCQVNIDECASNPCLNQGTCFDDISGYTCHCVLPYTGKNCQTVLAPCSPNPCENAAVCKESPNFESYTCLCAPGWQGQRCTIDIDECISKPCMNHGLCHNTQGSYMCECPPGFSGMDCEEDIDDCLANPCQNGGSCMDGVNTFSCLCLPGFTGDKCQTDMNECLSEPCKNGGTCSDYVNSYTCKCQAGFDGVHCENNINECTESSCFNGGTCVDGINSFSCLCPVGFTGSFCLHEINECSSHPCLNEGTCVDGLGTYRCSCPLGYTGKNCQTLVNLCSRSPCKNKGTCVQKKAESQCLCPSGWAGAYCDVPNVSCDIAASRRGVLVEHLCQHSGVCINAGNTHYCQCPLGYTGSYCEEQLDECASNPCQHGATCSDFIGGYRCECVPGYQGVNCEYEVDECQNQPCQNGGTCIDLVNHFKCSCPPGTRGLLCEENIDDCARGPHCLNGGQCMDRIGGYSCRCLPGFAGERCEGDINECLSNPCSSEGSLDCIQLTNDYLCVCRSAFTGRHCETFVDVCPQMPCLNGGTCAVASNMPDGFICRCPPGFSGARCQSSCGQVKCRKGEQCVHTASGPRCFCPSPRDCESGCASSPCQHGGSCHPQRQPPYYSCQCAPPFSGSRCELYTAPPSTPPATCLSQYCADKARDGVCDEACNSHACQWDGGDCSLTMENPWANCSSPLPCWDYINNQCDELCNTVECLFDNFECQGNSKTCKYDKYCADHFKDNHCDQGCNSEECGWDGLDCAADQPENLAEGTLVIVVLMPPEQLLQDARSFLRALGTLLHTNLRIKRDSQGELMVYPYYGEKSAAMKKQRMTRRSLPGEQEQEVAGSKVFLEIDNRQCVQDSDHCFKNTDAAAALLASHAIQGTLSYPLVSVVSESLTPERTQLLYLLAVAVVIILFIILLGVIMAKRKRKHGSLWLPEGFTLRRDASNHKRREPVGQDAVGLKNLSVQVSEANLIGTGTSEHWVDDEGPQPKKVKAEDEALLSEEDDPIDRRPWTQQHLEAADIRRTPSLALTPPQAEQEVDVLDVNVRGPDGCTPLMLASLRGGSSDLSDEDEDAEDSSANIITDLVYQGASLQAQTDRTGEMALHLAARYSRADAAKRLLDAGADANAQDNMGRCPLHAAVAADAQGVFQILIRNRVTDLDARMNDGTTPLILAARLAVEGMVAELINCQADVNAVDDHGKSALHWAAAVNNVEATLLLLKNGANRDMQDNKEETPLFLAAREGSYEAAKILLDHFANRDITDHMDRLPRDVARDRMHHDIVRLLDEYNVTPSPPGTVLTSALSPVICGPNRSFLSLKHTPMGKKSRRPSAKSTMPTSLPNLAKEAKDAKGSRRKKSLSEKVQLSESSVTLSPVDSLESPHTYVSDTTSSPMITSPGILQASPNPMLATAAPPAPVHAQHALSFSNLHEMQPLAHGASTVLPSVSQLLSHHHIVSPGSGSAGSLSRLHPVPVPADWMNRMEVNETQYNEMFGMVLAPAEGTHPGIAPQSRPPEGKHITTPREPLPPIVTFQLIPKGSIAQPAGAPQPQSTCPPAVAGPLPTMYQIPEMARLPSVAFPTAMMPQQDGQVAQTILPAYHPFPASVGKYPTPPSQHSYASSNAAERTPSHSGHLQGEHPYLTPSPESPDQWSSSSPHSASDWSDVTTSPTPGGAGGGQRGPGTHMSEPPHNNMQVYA
Neurogenic locus notch homolog protein 3 (Homo sapiens), sequence (Q9UM47 whole entry, looked up): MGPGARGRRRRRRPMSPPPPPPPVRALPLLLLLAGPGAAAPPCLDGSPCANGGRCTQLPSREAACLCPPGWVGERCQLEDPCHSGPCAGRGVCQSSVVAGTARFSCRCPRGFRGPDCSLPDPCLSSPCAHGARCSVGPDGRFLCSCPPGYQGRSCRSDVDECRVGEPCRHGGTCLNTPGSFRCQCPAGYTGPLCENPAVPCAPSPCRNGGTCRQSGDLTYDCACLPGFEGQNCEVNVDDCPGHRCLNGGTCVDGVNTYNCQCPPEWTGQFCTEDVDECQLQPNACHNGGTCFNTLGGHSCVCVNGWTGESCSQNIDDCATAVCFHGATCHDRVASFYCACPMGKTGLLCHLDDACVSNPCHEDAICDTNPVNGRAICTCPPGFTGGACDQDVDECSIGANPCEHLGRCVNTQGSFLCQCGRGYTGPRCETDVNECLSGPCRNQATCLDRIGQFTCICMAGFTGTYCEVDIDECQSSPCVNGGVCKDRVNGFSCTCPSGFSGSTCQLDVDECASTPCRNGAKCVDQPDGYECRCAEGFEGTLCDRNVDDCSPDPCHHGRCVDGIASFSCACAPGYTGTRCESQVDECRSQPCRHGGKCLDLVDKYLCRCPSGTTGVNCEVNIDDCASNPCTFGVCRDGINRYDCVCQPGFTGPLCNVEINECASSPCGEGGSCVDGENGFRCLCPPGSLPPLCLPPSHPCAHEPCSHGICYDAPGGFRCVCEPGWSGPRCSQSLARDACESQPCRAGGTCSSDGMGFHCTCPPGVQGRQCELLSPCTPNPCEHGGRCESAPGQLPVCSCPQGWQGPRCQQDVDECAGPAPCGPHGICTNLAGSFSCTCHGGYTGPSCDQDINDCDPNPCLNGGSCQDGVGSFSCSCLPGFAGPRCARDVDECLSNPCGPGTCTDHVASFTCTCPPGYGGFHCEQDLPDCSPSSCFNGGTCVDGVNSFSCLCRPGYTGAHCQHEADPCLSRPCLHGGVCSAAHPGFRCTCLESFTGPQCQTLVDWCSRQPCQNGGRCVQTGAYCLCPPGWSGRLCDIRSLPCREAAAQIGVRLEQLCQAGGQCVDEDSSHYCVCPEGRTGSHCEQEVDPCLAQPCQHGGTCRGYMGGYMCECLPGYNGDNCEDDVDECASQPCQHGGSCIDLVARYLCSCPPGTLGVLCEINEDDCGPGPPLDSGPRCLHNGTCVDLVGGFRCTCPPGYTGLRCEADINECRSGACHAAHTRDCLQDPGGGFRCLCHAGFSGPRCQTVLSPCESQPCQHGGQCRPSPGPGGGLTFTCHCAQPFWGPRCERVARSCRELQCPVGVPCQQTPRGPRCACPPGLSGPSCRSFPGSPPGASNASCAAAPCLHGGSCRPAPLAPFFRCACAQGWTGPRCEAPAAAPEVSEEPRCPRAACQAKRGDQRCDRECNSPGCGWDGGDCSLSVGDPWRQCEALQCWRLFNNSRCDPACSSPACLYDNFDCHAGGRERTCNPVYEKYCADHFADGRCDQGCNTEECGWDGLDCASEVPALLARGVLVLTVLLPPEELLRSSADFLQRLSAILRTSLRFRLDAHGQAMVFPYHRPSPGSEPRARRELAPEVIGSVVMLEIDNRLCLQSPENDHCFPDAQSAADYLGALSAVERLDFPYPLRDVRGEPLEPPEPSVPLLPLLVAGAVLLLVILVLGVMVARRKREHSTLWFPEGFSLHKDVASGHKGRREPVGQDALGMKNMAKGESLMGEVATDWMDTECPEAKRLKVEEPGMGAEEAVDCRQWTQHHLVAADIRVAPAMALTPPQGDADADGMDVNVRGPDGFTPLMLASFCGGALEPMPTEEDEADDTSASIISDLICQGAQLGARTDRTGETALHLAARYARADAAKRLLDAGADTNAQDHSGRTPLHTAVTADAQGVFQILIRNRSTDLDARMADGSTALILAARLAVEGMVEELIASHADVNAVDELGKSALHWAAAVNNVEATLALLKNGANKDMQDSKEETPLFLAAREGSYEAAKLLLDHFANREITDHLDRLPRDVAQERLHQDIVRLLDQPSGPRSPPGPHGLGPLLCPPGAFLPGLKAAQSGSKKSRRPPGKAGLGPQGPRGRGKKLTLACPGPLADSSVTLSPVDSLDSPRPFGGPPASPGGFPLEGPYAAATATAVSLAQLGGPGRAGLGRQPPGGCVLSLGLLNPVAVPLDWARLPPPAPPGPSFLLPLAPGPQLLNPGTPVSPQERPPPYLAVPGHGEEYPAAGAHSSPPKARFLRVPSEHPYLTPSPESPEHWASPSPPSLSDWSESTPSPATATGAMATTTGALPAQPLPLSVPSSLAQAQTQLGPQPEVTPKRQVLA

With `C=CC[C@@]1(C(=O)NCc2ccccc2)N=C(c2ccc(OCCCO)cc2)O[C@@H]1c1ccccc1`, the composite z-score in assay [1] is 1.17; in assay [2], 0.945; in assay [3], -0.0778; in [4], -0.523; in [5], -0.347; in assay [6], 1.61. Further, the composite z-score in [7] was 0.845; in assay [9], 0.3; in [10], -0.191; in assay [11], 1.29; in [15], 3.19; in [17], 0.195. For the same compound, the composite z-score was -0.469 in assay [18], 0.311 in assay [19] and -0.147 in assay [20]. Moreover, the z-score in [8] was -2.56 (inactive); in assay [12] it was -2.54 (inactive); in assay [13], -4.81 (inactive); in assay [14] it was 12.3 (active); in assay [16] it was 2.92 (inactive).
For `CC(C)C(=C=CC[C@@H](O)c1ccc(CO)o1)CCO`, the composite z-score is -0.416 in assay [1]; 0.443 in [2]; 0.007 in assay [3]; 0.768 in [4]; -0.298 in [5]; 0.632 in assay [6]. The composite z-score in [7] is 1.19; in [9] it was -0.304; in [10] it was 0.065; in [11] it was 0.821; in assay [15] it was 1.28; in assay [17], -0.237. Besides, the composite z-score in assay [18] was 0.852; in assay [19], 0.116; in [20], -0.191. Further, the z-score in [8] was 0.136 (inactive); in assay [12] it was 1.15 (inactive); in assay [13] it was -1.09 (inactive); in [14], -0.24 (inactive); in assay [16], 1.17 (inactive).
Consider `COCCCNC(=O)[C@@]1(Cc2ccccc2CN=[N+]=[N-])COC(c2ccc(OCCCO)cc2)=N1`, for which the composite z-score came out at 1.14 in [1]; 1.3 in [2]; 0.302 in [3]; 1.07 in assay [4]; 1.28 in [5]; 1.84 in [6]. For the same compound, the composite z-score was 1.28 in assay [7]; 0.934 in assay [9]; -0.277 in [10]; 1.54 in assay [11]; 3.17 in assay [15]; 0.374 in assay [17]. The composite z-score is -0.434 in [18], 0.964 in assay [19] and 0.294 in [20]. Also, the z-score was -2.53 (inactive) in assay [8]; 1.14 (inactive) in assay [12]; -2.56 (inactive) in assay [13]; 0.0898 (inactive) in assay [14]; 2.36 (inactive) in assay [16].
Turning to `COCCOC(=O)N1C(=O)[C@@]2(c3ccccc31)[C@H](C(=O)Nc1nc3ccccc3s1)[C@H]1C(=O)O[C@H](c3ccccc3)[C@H](c3ccccc3)N1[C@@H]2c1ccc(O)cc1`, the composite z-score was 0.0605 in assay [1]; 0.202 in assay [2]; 0.074 in assay [3]; 0.823 in [4]; 1.44 in [5]; 0.57 in [6]. Moreover, the composite z-score in assay [7] is 1.28; in assay [9] it was 0.442; in assay [10], 0.0302; in assay [11] it was 1.53; in [15], 1.76; in assay [17], 0.219. Also, the composite z-score in assay [18] is 0.565; in assay [19], 1.1; in [20], 0.254. Moreover, the z-score is 2.8 (inactive) in assay [8]; 3.43 (inactive) in assay [12]; 1.8 (inactive) in assay [13]; 8.35 (active) in [14]; 2.9 (inactive) in assay [16].
`C=CCOC(=O)[C@H]1[C@@H]2C(=O)O[C@@H](c3ccccc3)[C@@H](c3ccccc3)N2[C@@H](c2ccc(OCCOC(=O)[C@H]3C[C@H]4C(=O)N5CCC[C@H]5C(=O)N4[C@H]3c3cccc(OCCO)c3)cc2)[C@]12C(=O)Nc1ccccc12`: the composite z-score in [1] is -0.113; in assay [2], 0.984; in [3], -0.147; in [4], 0.363; in assay [5], 0.0945; in assay [6], 1.06. The composite z-score in [7] is 1.24; in [9], 0.406; in [10], -0.182; in [11], 1.53; in assay [15], 2.04; in [17] it was 0.103. The composite z-score in assay [18] was 1.54; in assay [19], 1.04; in assay [20] it was -0.0828. In addition, the z-score was 0.176 (inactive) in [8]; 0.766 (inactive) in [12]; -0.347 (inactive) in assay [13]; 2.43 (inactive) in assay [14]; 1.83 (inactive) in [16].
Consider `Cc1ccc(S[C@]2(C(=O)NCC(C)C)CC(=O)N(C(C)C)[C@@H]2c2ccc(CO)cc2)cc1`, for which the composite z-score is -1.02 in [1]; -0.691 in assay [2]; -0.083 in assay [3]; -0.293 in [4]; -0.625 in assay [5]; -0.517 in assay [6]. In addition, the composite z-score is -0.0249 in [7]; 0.272 in assay [9]; 0.271 in [10]; 0.493 in [11]; -0.219 in [15]; -0.0193 in assay [17]. In addition, the values for the composite z-score in assay [18], in [19] and in assay [20] were -0.197, -0.534 and -0.175, respectively. The z-score is -0.781 (inactive) in assay [8]; 0.588 (inactive) in [12]; -2.12 (inactive) in assay [13]; -0.942 (inactive) in [14]; 0.538 (inactive) in [16].
`CCCCC(=C=CC[C@H](O)c1cccc(OCCO)c1)CCO`: the composite z-score in assay [1] is -0.0452; in [2], -0.0768; in assay [3] it was -0.0976; in assay [4], -0.662; in [5], -0.854; in assay [6], 0.52. Besides, the composite z-score is 0.519 in assay [7]; -0.101 in assay [9]; 0.0623 in assay [10]; -0.19 in [11]; 1.33 in [15]; -0.12 in [17]. Further, the composite z-score was 0.0201 in assay [18], -0.498 in [19] and -0.268 in assay [20]. Also, the z-score in [8] was 0.125 (inactive); in [12], 0.166 (inactive); in assay [13], -0.486 (inactive); in [14] it was -1.16 (inactive); in [16], 1.11 (inactive).
For the compound `CC(C)C[C@@H]1NC(=O)[C@@]23C(=O)N[C@@H](Cc4ccccc4)C2[C@H](C)[C@@]2(C)O[C@H]2C3/C=C/C/C=C\CNC(=O)[C@H](Cc2ccccc2)NC1=O` (stereo not given in full), the composite z-score is -0.215 in assay [1]; -0.215 in assay [2]; -0.101 in [3]; -0.0045 in assay [4]; 0.245 in assay [5]; 0.974 in [6]. For the same compound, the composite z-score is 0.897 in assay [7]; 0.0017 in assay [9]; 0.03 in assay [10]; 0.911 in assay [11]; 0.574 in assay [15]; -0.202 in [17]. Besides, the figures for the composite z-score in assay [18], in [19] and in assay [20] were 0.404, 0.414 and -0.0671, respectively. In addition, the z-score in [8] was 0.259 (inactive); in assay [12] it was -0.664 (inactive); in [13] it was -19.9 (active); in [14] it was -0.602 (inactive); in assay [16], 2.08 (inactive).
On to `CO[C@H]1O[C@H](CO)[C@@H](OC(=O)Nc2ccccc2)[C@H](OC(=O)Nc2ccccc2-c2ccccc2)[C@@H]1OC(=O)Nc1ccccc1-c1ccccc1`, for which the composite z-score is -0.711 in assay [1]; 0.606 in assay [2]; -0.0141 in assay [3]; 0.901 in [4]; 1.49 in [5]; 1.7 in assay [6]. The composite z-score was 1.31 in [7]; 0.325 in assay [9]; -0.0346 in assay [10]; 1.53 in [11]; 3.13 in assay [15]; 0.0623 in assay [17]. For the same compound, the composite z-score in assay [18] came out at 0.926; in [19], 1.06; in [20], 0.423. The z-score is -0.979 (inactive) in assay [8]; 1.17 (inactive) in assay [12]; -0.271 (inactive) in [13]; -0.471 (inactive) in assay [14]; 1.36 (inactive) in assay [16].
